Hits are enriched below; roughly 10% of the tested compounds scored in any of these assays.
GLS inhibitor: inhibitors of human glutaminase (GLS) | O94925 | GLS enzymatic activity, qHTS titration | Potency, µM (titrated, usually from 45.5 µM), most hits filed as inhibitors | 410,000 compounds, 0.21% hits | AID 624170
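Assay buffer: 45 mM KH2PO4 pH 8.2, 0.02% Tween-20. hKGA acts on L-glutamine (1 mM solution added); product glutamate is reported by an oxidase/peroxidase Amplex Red coupling, with fluorescence taken at baseline and 30 min.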
BAZ2B block: inhibitors of human BAZ2B bromodomain. Potency, µM (doses to about 114 µM), most hits filed as inhibitors. AlphaScreen BAZ2B-H3K14Ac peptide displacement. Q9UIF8. 360,000 compounds, 4.4% hits; also: nearly all actives have a fitted effect of over 60% in size
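Multi-concentration screen (max 110 uM) measuring displacement of acetylated histone H3 peptide from BAZ2B by AlphaScreen, using 50 nM protein, 50 nM peptide and 10 ug/mL streptavidin donor plus Ni-chelate acceptor beads.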
HP1b binding inh: inhibitors of HP1-beta chromodomain binding to methylated histone tails; P83916; AlphaScreen HP1-beta / biotin-H3K9me3 peptide binding; Potency, µM (highest dose often 114 µM), most hits filed as inhibitors; 390,000 compounds, 0.56% hits; AID 540317; also: nearly all actives have a fitted effect of over 70% in size
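Compound inhibition of the preformed complex between 50 nM HP1-beta and 50 nM biotinylated H3K9me3 peptide was read by AlphaScreen. Buffer was PBS pH 7.4 with 0.01% Tween-20. Incubations ran 30 min at room temperature, with 10 ug/mL donor/acceptor beads.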
JMJD2A Tudor: blocks the human JMJD2A Tudor domain | O75164 | AlphaScreen JMJD2A-Tudor / H3K4me3 peptide binding | Potency, µM (highest dose often 114 µM), usual class: inhibitors | 390,000 compounds, 4.4% hits | AID 504339; also: nearly all actives have a fitted effect of over 50% in size
Target sequence (O75164 whole entry, looked up, the tested form may be a part): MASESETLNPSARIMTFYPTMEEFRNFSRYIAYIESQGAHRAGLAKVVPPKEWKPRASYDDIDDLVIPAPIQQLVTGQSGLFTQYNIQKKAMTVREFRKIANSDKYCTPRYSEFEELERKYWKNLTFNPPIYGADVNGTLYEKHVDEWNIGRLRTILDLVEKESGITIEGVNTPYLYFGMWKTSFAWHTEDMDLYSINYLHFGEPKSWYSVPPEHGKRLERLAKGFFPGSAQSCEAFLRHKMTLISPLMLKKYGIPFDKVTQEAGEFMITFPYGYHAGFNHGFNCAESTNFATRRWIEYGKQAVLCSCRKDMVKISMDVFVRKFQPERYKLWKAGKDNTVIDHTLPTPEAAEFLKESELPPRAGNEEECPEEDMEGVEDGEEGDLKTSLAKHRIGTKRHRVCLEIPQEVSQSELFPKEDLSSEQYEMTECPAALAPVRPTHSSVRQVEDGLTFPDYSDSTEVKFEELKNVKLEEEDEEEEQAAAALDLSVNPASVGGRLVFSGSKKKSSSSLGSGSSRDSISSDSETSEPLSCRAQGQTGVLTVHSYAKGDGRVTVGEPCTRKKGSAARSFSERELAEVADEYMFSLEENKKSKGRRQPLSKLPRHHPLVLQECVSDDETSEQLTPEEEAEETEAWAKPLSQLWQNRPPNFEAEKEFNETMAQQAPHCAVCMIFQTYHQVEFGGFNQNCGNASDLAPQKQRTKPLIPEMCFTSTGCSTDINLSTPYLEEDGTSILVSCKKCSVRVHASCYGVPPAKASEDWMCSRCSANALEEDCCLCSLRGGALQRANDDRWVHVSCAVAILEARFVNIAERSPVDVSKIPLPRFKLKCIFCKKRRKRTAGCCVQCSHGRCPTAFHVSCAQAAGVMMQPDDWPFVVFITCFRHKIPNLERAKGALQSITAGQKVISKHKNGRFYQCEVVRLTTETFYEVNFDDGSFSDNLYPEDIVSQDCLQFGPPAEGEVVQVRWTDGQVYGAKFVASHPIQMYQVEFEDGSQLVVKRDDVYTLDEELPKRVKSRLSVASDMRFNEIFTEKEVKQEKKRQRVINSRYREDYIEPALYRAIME
G9a inh: blocks human histone lysine methyltransferase G9a; Q96KQ7; G9a H3K9 monomethylation, AlphaScreen, 2 h; Potency, µM (top dose mostly 102 µM), most hits filed as inhibitors; 350,000 compounds, 8.8% hits; also: nearly all actives have a fitted effect of over 75% in size
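Methyltransferase reactions run at room temperature for 2 h (20 nM enzyme, 500 nM biotin-H3K9 peptide, 20 uM SAM) after a 15 min compound preincubation; product detected by AlphaScreen beads and anti-H3K9me1 antibody.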
Of the large screens only hits and unclear results are named; the others gave an inactive call; ! = not confirmed by another sample. Calls follow the shape of the dose curve; as a rule, active = well fitted curve in the direction sought with a large enough effect; inconclusive = small, poorly fitted or top-dose-only effect, or another doubt; inactive = no such curve, though single readings can be large; an effect the other way counts as inactive or inconclusive.

CCCOc1ccc(/C=C/C(=O)Nc2sc(C)c(C)c2C(=O)OCC)cc1OC	HP1b binding inh inconclusive, JMJD2A Tudor 79µM, G9a inh 3.2µM
Cc1ccccc1OCC(=O)Nc1ccc(-c2nc3ccccc3o2)cc1	none
Cc1nnc(NC(=O)c2nc(S(=O)(=O)Cc3ccccc3)ncc2Cl)s1	BAZ2B block 50µM!, JMJD2A Tudor 32µM, G9a inh 40µM
C[C@@H](O[C@H]1OCCN(Cc2n[nH]c(=O)[nH]2)[C@@H]1c1ccc(F)cc1)c1cc(C(F)(F)F)cc(C(F)(F)F)c1	none (no result: BAZ2B block, HP1b binding inh, JMJD2A Tudor, G9a inh)
Cc1ccc2[nH]c(CSc3nnc(NC(=O)COc4ccccc4)s3)cc(=O)c2c1	none
Cc1ccc(NC2c3ncccc3C(=O)N2c2ccccc2C)cc1C (stereo unspecified)	GLS inhibitor inconclusive, BAZ2B block 20µM, JMJD2A Tudor 11µM, G9a inh inconclusive
NC(=O)c1ccc[n+](Cc2ccccc2)c1	G9a inh 71µM
COc1ccc(NC(C)=O)cc1NC(C)C(=O)Nc1ccc(F)cc1 (stereo unspecified)	none
O=C(CC(Sc1ccc(Br)cc1)C(=O)O)c1ccc(Br)cc1 (stereo unspecified)	G9a inh 25µM (no result: GLS inhibitor, HP1b binding inh, JMJD2A Tudor)
COc1ccc(C(=O)NCC(c2cccnc2)N2CCc3ccccc3C2)cc1OC (stereo unspecified)	BAZ2B block 5µM, JMJD2A Tudor 32µM, G9a inh 4.5µM
Cc1cc(N=Nc2ccccc2)c(NCC(O)C(O)C(O)CO)cc1C (stereo unspecified)	BAZ2B block 16µM, HP1b binding inh inconclusive, JMJD2A Tudor 45µM, G9a inh 20µM
Cc1cccc2sc(N(CCCN(C)C)C(=O)CN3C(=O)c4ccccc4C3=O)nc12	G9a inh inconclusive (no result: BAZ2B block)
O=C(CN(Cc1ccccc1)C(=O)CCl)c1cccc(Br)c1	none
CC1=[N+](CC(=O)c2ccccc2)CCn2cccc21	G9a inh 32µM
Cc1cc(N)n(-c2ccc(Oc3ccccc3)c(S(=O)(=O)O)c2)n1	BAZ2B block 56.2µM, G9a inh 50.1µM
CC1=NN(C(N)=S)C(=O)C1N=Nc1cccc(Cl)c1C (stereo unspecified)	BAZ2B block 45µM, HP1b binding inh inconclusive, JMJD2A Tudor 50µM (no result: G9a inh)
CCOC(=O)Cc1csc(NC(=O)CCSc2ccccc2)n1	G9a inh 50µM
CSc1nc2ccc(NC(=O)c3ccccn3)cc2s1	JMJD2A Tudor 28.2µM, G9a inh inconclusive
O=C(c1ccccc1)c1c[nH]c(C(=O)NNc2ccccc2)c1	G9a inh 10µM
O=C(Cc1ccc(S(=O)(=O)N2CCCC2)s1)Nc1cccc([N+](=O)[O-])c1	JMJD2A Tudor inconclusive (no result: BAZ2B block, G9a inh)
CCCS(=O)(=O)c1c(S(=O)(=O)CCC)c2cc(CC)ccn2c1C(=O)c1ccc(Cl)cc1	none
COc1ccccc1N1CCN(CC(=O)Nc2ccc(CN3CCCCC3)cc2)CC1	BAZ2B block 50µM, HP1b binding inh inconclusive, JMJD2A Tudor 4µM, G9a inh 10µM
COc1ccc(-n2c(=O)c(C)nc3cnc(Nc4ccccc4)nc32)cc1	none (no result: GLS inhibitor, BAZ2B block, HP1b binding inh, JMJD2A Tudor)
O=C(C[n+]1cccc(C(=O)Nc2ccccc2)c1)c1ccc(Cl)cc1	none (no result: BAZ2B block, HP1b binding inh, JMJD2A Tudor, G9a inh)
COc1cccc(/C=C2/C(=O)NN(c3ccc(C)c(C)c3)C2=O)c1	G9a inh 45µM
O=C(O)c1cccc(NC(=S)N/N=C/c2ccccn2)c1	BAZ2B block 3.5µM, JMJD2A Tudor 25µM, G9a inh 50µM
Cc1nc(NC(=O)CN2CCCCC2)sc1C(=O)N(C)C	G9a inh 79.4µM
COc1ccccc1CNS(=O)(=O)N(C)C	JMJD2A Tudor 50µM
O=C(CNCc1ccccn1)Nc1cc(C(F)(F)F)ccc1N1CCOCC1	BAZ2B block 45µM, JMJD2A Tudor 45µM
O=C(CNc1ccc2ccccc2c1)N/N=C/c1ccc(OC(=O)/C=C/c2ccco2)cc1	G9a inh inconclusive
CCOC(=O)c1ccc(N/C=C/C(=O)C(C)(C)C)cc1	none
COc1ccc(S(=O)(=O)Nc2ccccc2)cc1	none (no result: BAZ2B block, G9a inh)
COc1ccc(OCc2nn[nH]n2)cc1	G9a inh inconclusive
Cc1ccc(O)c(C=Nc2cc(C)ccc2O)c1	GLS inhibitor inconclusive
Cc1cc(C)c2sc(N3CCN(C(=O)C4CC4)CC3)nc2c1	none
O=C(COC(=O)c1c2c(nc3ccccc13)/C(=C/c1ccco1)CC2)NC1CCCC1	GLS inhibitor 17.8µM, BAZ2B block 10µM, HP1b binding inh inconclusive, JMJD2A Tudor inconclusive, G9a inh 3.55µM
CCOc1ccc(NC(=O)CSc2nnc(Cc3cccn3C)n2-c2ccc(OC)cc2)cc1	BAZ2B block inconclusive, HP1b binding inh inconclusive, JMJD2A Tudor inconclusive
Cc1ccc(CCNC(=O)c2sc3nc4n(c(=O)c3c2C)CCCC4)cc1	BAZ2B block inconclusive
CC(C)(C)c1csc(NNC(=O)c2ccc(Cl)cc2)n1	G9a inh 39.8µM
CCOC(=O)CCN(C(=O)Nc1ccccc1)C1CCCCC1	none (no result: BAZ2B block, G9a inh)
c1ccc(OCc2nnc3sc(C4COc5ccccc5O4)nn23)cc1 (stereo unspecified)	BAZ2B block 50.1µM, HP1b binding inh 15.8µM, JMJD2A Tudor 50.1µM, G9a inh 7.94µM
CC1CCCCN1S(=O)(=O)c1cc2c3c(c1)CC(=O)N3CCC2 (stereo unspecified)	none
CCCCNc1nc2ccccc2c2nc(-c3ccccc3)nn12	none
CCOc1ccc(N=Cc2c(O)cc(C)oc2=O)cc1	none
CCOC(=O)c1ccc2c(c1)N(Cc1cccc([N+](=O)[O-])c1)C(=O)c1ccccc1S2	none
CC1CCN(C(=O)CN2CC(C)Sc3ccccc32)CC1 (stereo unspecified)	G9a inh inconclusive
Nc1c(Cl)ncnc1N/N=C/c1ccncc1	G9a inh 45µM
CN(C)c1ncc2nc(-c3ccc(Cl)cc3)c(=O)n(C)c2n1	none (no result: GLS inhibitor, BAZ2B block, HP1b binding inh, JMJD2A Tudor)
CC(/C=C1\SC(=S)N(C(C(=O)O)C(C)C)C1=O)=C\c1ccccc1 (stereo unspecified)	BAZ2B block 25µM, JMJD2A Tudor inconclusive (no result: G9a inh)
O=C(N/N=C/c1c[nH]c2ccccc12)c1ccc(O)c(O)c1	GLS inhibitor 11.2µM
C#CCOCCOCCOCCNc1nc(N2CCN(C(=O)[C@H](CCC(=O)O)n3cc([C@@H](N)CCCCN)nn3)CC2)nc(N2CCN(C(=O)[C@H](CCC(=O)O)n3cc([C@@H](N)CCCCN)nn3)CC2)n1	JMJD2A Tudor 56µM (no result: BAZ2B block, G9a inh)
Cc1nn(C(C)C(=O)NCCCN2CCCCCC2)c(=O)c2c1sc1ccccc12 (stereo unspecified)	JMJD2A Tudor 50µM, G9a inh 50µM
CCCN1/C(=C2/SC(=S)N(CC)C2=O)C=Cc2ccccc21	BAZ2B block 2µM, HP1b binding inh inconclusive, JMJD2A Tudor 3.2µM, G9a inh inconclusive
Cc1cc(C)c(OCCN(C)Cc2ccccc2)c(Br)c1	none
CC(=O)Nc1ccc2nc(NC(=O)c3cccnc3)sc2c1	none
